# Key:
# Test in all cases: PBM binding z-score (relative to random genomic background probes); higher = stronger binding; sequences stand for … in GC…GCGATTGACAGCGTAGAATGAAGG
# [1] = system: RARb homodimer (NR concentration 270 nM)
# Summary of the method: (§1)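 On custom Agilent 4×180K arrays, double-stranded probes with 34-nt variable regions carried direct-repeat seeds, single-nucleotide variants, half-site ablations or random human genomic background. Ligand-free nuclear receptor dimers were applied for 1 h, and binding was read with antibodies against each partner (one per run). Binding z-scores come from regression-normalized fluorescence, with the random background probes as reference.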
# [2] = system: RARg:RXRa (NR concentration 270 nM, RXRa partner concentration 90 nM)
# Summary of the method: as §1
# [3] = system: RARg homodimer (NR concentration 270 nM)
# Summary of the method: as §1
# [4] = system: RXRa DBDmut IVT, anti-RXR (DBD mutation: RXRa K156A/R161A, NR concentration 90 nM)
# Summary of the method: as §1
# [5] = system: RXRa homodimer (NR concentration 180 nM)
# Summary of the method: as §1
# [6] = system: THRa:RXRa (NR concentration 90 nM, RXRa partner concentration 90 nM)
# Summary of the method: as §1
# [7] = system: THRa homodimer (NR concentration 90 nM)
# Summary of the method: as §1
# [8] = system: VDR homodimer (NR concentration 270 nM)
# Summary of the method: as §1
Sequence,PBM binding z-score [1],PBM binding z-score [2],PBM binding z-score [3],PBM binding z-score [4],PBM binding z-score [5],PBM binding z-score [6],PBM binding z-score [7],PBM binding z-score [8]
AGTCAAAGTTCACTAGGTAACGTAAGATTCAGCT,3.81,4.81,5.08,4.23,3.76,2.22,0.232,3.29
CCGACTGGGGCATAAGGTTACCCTAAGCCAGCCC,1.42,1.27,0.806,-0.487,1.07,1.79,1.55,-0.217
CCTCGGACGACAGAAGGTCAGAGCTGTCCGCTTT,3.09,2.54,2.68,0.306,1.98,1.57,-0.117,0.204
CGTCCAAGGTCAAGGTCAGTGGAAGAGACTCGAA,5.13,6.64,7.58,3.79,6.05,4.21,3.67,3.15
CCGACTGGGGCAAATGTTACCATACTCAGTACGA,0.264,0.382,0.67,0.518,0.184,-0.0523,-0.199,-0.144
TCATATAGGTAATACAGGTGAAACTCGGCATCTA,0.77,0.826,0.818,1.45,1.1,1.23,0.391,0.169
CCTACTGGGCCATCAGGGCATTGATATCAACGTT,0.404,0.0558,0.438,-0.959,-0.308,0.292,-0.276,-0.114
CTACCAAGGTGAACAAGGTCATTGATTACTATTC,3.82,3.75,3.4,2.28,4.27,4.18,3.41,4.4
GCTGCTAGGTCAACTGATGCTCAGCTAAAGCTCG,3.18,4.37,5.36,1.64,2.89,2.89,0.915,-0.0358
GCGACTGGGGCAAAGCAGGTTAGCATAAGGTTGG,0.654,0.256,0.429,-0.341,0.0651,2.28,-0.225,-0.542
CAAACTAGGTCAACGGTCAAAGTCGAGCCAACCA,3.76,4.94,5.4,2.12,4.02,3.14,1.31,1
ACGAGCAGGCCAAGGGTCACTCAAGATTAGTCCG,3.96,4.21,4,0.0917,4.07,2.69,0.262,0.916
TCATATAGGTAATACAGGTGGAAGTCGGCATCTA,0.159,0.56,0.449,1.5,1.31,0.353,0.0491,0.547
CGTCCAAGGTCAATGCTAGGTGAGTGAAAGCATT,3.95,5.76,6.07,3.39,4.73,3.92,2.34,2.15
AGAACGAGGGCACGCTGGGTTGATAGCAGAGTAG,1.28,2.01,2.36,1.87,1.56,2.5,0.224,2.08
CCTGCTAGGTCATTGTCAGCTAATCTACAGTATG,2.45,3.06,3.95,2.93,1.9,2.61,0.862,1.14
TGAATGAGGTTATAAGTTCAGGGAACGTTGCAAA,2.54,4.88,2.27,1.49,3.46,2.58,0.487,2.85
CCTACTAGTTGACCATAAGGGCAACCGAAGCTCG,1.92,0.922,0.714,0.0414,0.509,1.75,1.28,0.643
CCTAGTTGGTCAAGGTCACTCACGCTATAGGTAC,4.26,4.06,4.75,2.1,3.76,3.83,3.83,3.53

Sequence,PBM binding z-score [1],PBM binding z-score [2],PBM binding z-score [3],PBM binding z-score [4],PBM binding z-score [5],PBM binding z-score [6],PBM binding z-score [7],PBM binding z-score [8]
TAAACAGGGTCAAAGGCCAGAGTACGAATGTCGA,3.41,5.73,4.81,3.1,7.01,3.51,0.558,3.45
CCGACTGGGGCAGAAAGGCTACCATACCATCCGG,0.243,-0.0591,-0.0697,-0.996,-0.122,-0.836,-0.539,-0.212
CAAACTAGGTCACAGAGTTCAAAGTCCGTGCGTA,4.74,6.06,6.71,4.25,5.69,4.03,1.96,9.52
TCTATTAGTTGTAGGGCAACCGACGAGTCCGTTT,0.489,0.147,0.469,1.17,0.403,0.112,0.0984,1.13
ATCTCTAGGTAACCAAGTTGAGTGAATGCCGAAC,0.229,-0.0592,0.11,0.0229,0.0959,0.852,0.635,0.254
TCTTGTAGATCAAGCAGGTTAAGACAGCCTGAGT,0.295,-0.0241,-0.105,0.547,0.368,0.23,-0.66,-0.155
CAAACTAGGTCAAAGTCAAAGTCGGTTTGTGCCA,3.06,3.87,4.41,2.32,3.11,2.81,0.817,1.05
GGAACGAGGGCAAAGTTGCTAGCATCTGTCGACG,1.09,1.27,1.73,2.63,1.07,0.852,-0.505,1.46
CGAACTAGGTCATCCAGGACAGTGACTACATTGA,3.11,4.13,4.54,2.28,2.93,3.77,2.2,1.69
TCCCGGAGGACACGAAAGGTCAGAGCTCGACATC,4.78,4.89,5.23,0.811,3.89,3.88,1.31,0.948
GATACAGGGTCAGCTAGATGCCAGAGTATGGAAA,2.84,4.95,4.12,1.23,4.38,2.87,0.0826,0.494
CTACCAAGGTGAACAAGGTCGTTGATTACTATTC,2.1,1.73,1.67,1.41,1.91,3.2,1.81,2.28
CGTCCAATGTCAGCAGGTCAGTGAAAGCGACGTG,2.76,2.04,2.59,0.442,0.9,1.31,0.239,0.584
CCTATTAGTTGACCATAAGGGCAACCTAAGCTCG,2.22,1.47,1.24,0.437,0.949,2.16,1.8,0.755
TCGAGTAGGTTAGTCGGGGCATTTAGCCAACATA,0.426,0.175,-0.0384,0.477,0.261,1.12,-0.042,0.418
CGTCAAAGTTCAAGGTAACGAAACAGAAAGCAGC,3.67,5.6,6.29,4.46,5.13,2.9,0.933,2.99
GCGACTGGGGCAAAGCAGCTTACCATAAGGTTGG,-0.0781,-0.172,0.112,-0.131,-0.267,-0.139,-0.756,-0.658
CCTCGGAGAACAACAGGAGGTCAGAGCTGCCAGA,2.85,1.99,1.83,0.121,1.86,2.02,0.641,0.996
ATCTCTAGGTAACCAAGTTCAGTGACTGCCGAAC,1.39,0.744,0.871,1.24,0.577,1.46,1.03,2.9

Sequence,PBM binding z-score [1],PBM binding z-score [2],PBM binding z-score [3],PBM binding z-score [4],PBM binding z-score [5],PBM binding z-score [6],PBM binding z-score [7],PBM binding z-score [8]
TAGCCTAGGTCATGCGGGCCAGTTTAGTGTCGGC,3.03,3.96,4.73,0.93,3.2,3.02,1.07,0.95
GCAGACAGGTGAAACGCAGGTTACTCAGGGTGGC,0.785,2.09,0.458,-0.376,1.07,1.88,-0.27,-0.446
AATACAGGGTCACTAGGCCAGAGTAGGTACGAAT,3.61,5.13,4.83,2.83,5.52,3.38,1.27,2.5
TGAATGATGTTATAAGATCAGGGAACGTTGCAAA,-0.648,0.116,0.244,-1.01,0.153,-0.185,-0.281,-0.22
CCTTACGGGTAAAGGTTATAGCACGGGTGGTACG,1.5,2.02,1.06,-1.08,2.34,1.31,0.0229,0.43
ATCTCTAGATAAGACTCAGTTCAGTGAAGAACGC,0.0113,-0.0447,0.323,0.327,-0.154,0.116,-0.107,1.02
ATCGGAAGGTCGAAGGTGAGTATACCCACCCGAA,1.44,2.82,2.27,0.152,3.19,1.4,-0.0912,0.449
GCAGACAGTTGAAACGCAGGTAACTCAGGGTGGC,-0.639,0.0568,-0.397,-0.408,0.339,0.919,-0.565,-0.832
AGTCAAAGTTCACTAGGTAACGCAAGATTCAGCT,3.66,5.13,6.21,4.25,4.24,2.08,0.154,3.32
CAAACTAGGTCACAGAAGTCAAAGTCCGTGCGTA,3.41,4.45,5.16,2.03,3.63,3.3,1.26,1.16
GCGACTGGGGCAAAGCAGGTTACCCTAAGGTTGG,0.988,0.329,0.427,-0.421,0.394,2.85,0.12,-0.641
GCTTGCAGATCAAGGTTAAGAAAGACTAAGCTAA,-0.0263,0.321,0.141,-0.00088,0.55,1.16,-0.514,-0.323
ATCTCTAGGTAACCAAGTTAAGTGAATGCCGAAC,0.215,0.245,0.306,-0.119,0.154,0.825,0.542,-0.108
CCTACTGGGCCAAGGTCATCGATCAGTCAAAGCA,3.75,4.18,3.9,0.883,3.79,3.68,2.69,2.38
TTACCAAGGTGAAAGGTCGTAGATGCACGCCTTG,2.48,4.5,2.1,-0.0824,6.49,3.42,0.581,0.0396
TCATATAGGTAATACAGGTGAAAGACGGCATCTA,0.66,0.945,0.86,1.52,1.38,0.85,0.434,0.471
GATACAGGGTCAGCTAGAGGCCAGAGTCTGGAAA,3.39,6.56,5.07,1.7,4.07,2.9,0.144,0.522
CCGACTGGGGCAAGGTTACCATAACGCACAGCCA,1.33,1.31,1.39,-0.473,1.34,1.33,0.342,-0.0373
CCTCGGCGGACAACAGGAGGTCAGAGCTGCCAGA,2.88,2.16,2.04,-0.404,1.71,1.75,0.00224,0.257

# — the supplement of paper PMC6555819
